# Test results as given in PubChem BioAssay (Tox21).
# Where “and” joins values, the source holds several entries; their conditions need not be identical. Equal values may be shown once. Records with an inconclusive call do not appear. A call without a number means that no potency is given here. A structure can be active in one record and inactive in another. Calls of active or inactive are those of the source. Unless noted, calls follow the shape of the dose curve; as a rule, active = well fitted curve in the direction sought with a large enough effect in the repeat runs; inconclusive = weak or mixed curves; inactive = no such curve, though single readings can be large; an effect the other way counts as inactive or inconclusive. Starred links: 1 amine or outer side, 2 acyl side, 3 side chain; linkers in the order of their positions; H or OH if unused. Positions of bridges follow the written chain, without caps; N, C: chain ends. Non-standard residues stand in square brackets, D forms with d. Residues, ends and D or L forms follow the SMILES beside them. Chains are numbered I, II in the order given. Actinocin(9to1) = Cc1c2oc3c(C)ccc(C(=O)[*:1])c3nc-2c(C(=O)[*:2])c(N)c1=O; NMeV = CN[C@H](C(=O)O)C(C)C; Sar = CNCC(=O)O
# Assays:
# [1] = target: Peroxisome proliferator-activated receptor delta (Homo sapiens) (UniProt Q03181); experiment: qHTS assay to identify small molecule antagonists of the peroxisome proliferator-activated receptor delta (PPARd) signaling pathway (AID 743215; active = well fitted inhibition curve with a large enough effect in the signal ratio in the repeat runs, not every such curve was filed as active; the % refers to the signal ratio;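 also: cells stimulated with agonist L165041 at 300 nM final during compound exposure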; also: potency is read from the fitted curve at half-maximal effect)
# Method in brief: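 Here, a reporter line (HEK293H, beta-lactamase under a UAS) measures PPARd signaling. Compounds are tested against agonist L165041 at 300 nM final concentration over 17 h at 37 C, with fluorescence read after substrate.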
# [2] = qHTS assay to identify small molecule agonists of the farnesoid-X-receptor (FXR) signaling pathway - cell viability counter screen (AID 743218); also: nearly all actives have a fitted effect of over 45% in size; also: potency is read from the fitted curve at half-maximal effect
# Method in brief: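 Quantitative HTS counter screen measuring ATP-based viability via CellTiter-Glo luminescence in HEK 293T cells carrying a UAS-driven beta-lactamase reporter, after 16 h compound exposure at 37 C.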
# [3] = qHTS assay to identify small molecule antagonists of the farnesoid-X-receptor (FXR) signaling pathway - cell viability counter screen (AID 743221; active = well fitted cell-killing curve with a large enough effect in the repeat runs, not every such curve was filed as active; also: nearly all actives have a fitted effect of over 50% in size; also: potency is read from the fitted curve at half-maximal effect)
# Method in brief: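 Luminescence from CellTiter-Glo measures cytotoxicity in GeneBLAzer FXR-UAS-bla HEK 293T cells. Cells were exposed to compounds with 50 uM chenodeoxycholic acid (final) for 16 h at 37 C, in wells also used for the reporter readout.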
# [4] = target: Vitamin D3 receptor (Homo sapiens) (UniProt P11473); experiment: qHTS assay to identify small molecule agonists of the vitamin D receptor (VDR) signaling pathway (AID 743222; calls by dose curve)
# Method in brief: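 Tox21 cell reporter format: VDR-bla line, 16 h compound exposure in 5% CO2 at 37C, then fluorescence intensity after 2 h with LiveBLAzer B/G FRET substrate.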
# [5] = target: Vitamin D3 receptor (Homo sapiens) (UniProt P11473); experiment: qHTS assay to identify small molecule antagonists of the vitamin D receptor (VDR) signaling pathway (AID 743223; active = well fitted inhibition curve with a large enough effect in the signal ratio in the repeat runs, not every such curve was filed as active; the % refers to the signal ratio; also: potency is read from the fitted curve at half-maximal effect)
# Method in brief: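 Antagonist mode uses 1alpha,25-dihydroxyvitamin D3 at 3 nM final as stimulus. VDR-bla cells receive compounds in DMSO, incubate 16 h at 37C, then a beta-lactamase FRET substrate for 2 h at room temperature before fluorescence measurement.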
# [6] = qHTS assay to identify small molecule agonists of the vitamin D receptor (VDR) signaling pathway - cell viability counter screen (AID 743224); also: nearly all actives have a fitted effect of over 50% in size; also: potency is read from the fitted curve at half-maximal effect
# Method in brief: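 CellTiter-Glo viability readout on VDR-bla cells, measured after 16 h of compound treatment at 37C in the same wells.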
# [7] = qHTS assay to identify small molecule antagonists of the vitamin D receptor (VDR) signaling pathway - cell viability counter screen (AID 743225); also: nearly all actives have a fitted effect of over 50% in size; also: potency is read from the fitted curve at half-maximal effect
# Method in brief: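 Read-out: CellTiter-Glo luminescence measured 30 min after reagent addition at room temperature. Cells were VDR-bla HEK 293T exposed 16 h at 37C, 5% CO2, to compound with 3 nM final calcitriol agonist.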
# [8] = qHTS assay to identify small molecule agonists of the NFkB signaling pathway - cell viability counter screen (AID 1159515; calls by dose curve; also: nearly all actives have a fitted effect of over 55% in size; also: potency is read from the fitted curve at half-maximal effect)
# Method in brief: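 Tox21 library compounds were tested for cytotoxicity against NFkB-bla ME-180 cells during a 5 hr exposure at 37 C. CellTiter-Glo luminescence served as the viability read-out.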
# [9] = qHTS assay to identify small molecule agonists of the endoplasmic reticulum stress response signaling pathway (AID 1159516; active = well fitted activation curve with a large enough effect in the signal ratio in the repeat runs, not every such curve was filed as active; the % refers to the signal ratio)
# Method in brief: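 Fluorescence at 460 and 530 nm (405 nm excitation) reports beta-lactamase from an ER stress response element in HeLa cells treated 5 hr at 37 C.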
# [10] = qHTS assay to identify small molecule agonists of the endoplasmic reticulum stress response signaling pathway - cell viability counter screen (AID 1159517; calls by dose curve; also: nearly all actives have a fitted effect of over 50% in size; also: potency is read from the fitted curve at half-maximal effect)
# Method in brief: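 ESRE-bla HeLa cells (1,500/well) were plated overnight at 37 C and exposed to compounds for 5 hr. After the 2 hr beta-lactamase substrate read, CellTiter-Glo went into the same wells, and luminescence was read after 30 min at room temperature.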
# [11] = qHTS assay to identify small molecule antagonists of the retinoid-related orphan receptor gamma (ROR-gamma) signaling pathway - cell viability counter screen (AID 1159520); also: nearly all actives have a fitted effect of over 50% in size; also: potency is read from the fitted curve at half-maximal effect
# Method in brief: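 Cytotoxicity was read from cellular ATP (CellTiter-Glo luminescence) after 16 hr at 37 C with 1 uM doxycycline induction. The inducer was added 2 hr after compound transfer to Tet-on ROR gamma CHO cells.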
# [12] = target: Nuclear receptor ROR-gamma (Homo sapiens) (UniProt P51449); experiment: qHTS assay to identify small molecule antagonists of the retinoid-related orphan receptor gamma (ROR-gamma) signaling pathway (AID 1159521; also: nearly all actives have a fitted effect of over 50% in size; also: potency is read from the fitted curve at half-maximal effect)
# Method in brief: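 CHO Tet-on RORγ, RORE-luc reporter. Cpd 2 h pre-incubation, then dox hyclate 1 uM final, 16 h, 37 C/5% CO2. ONE-Glo luminescence; decrease = antagonist.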
# [13] = qHTS assay to identify small molecule agonists of the AP-1 signaling pathway - cell viability counter screen (AID 1159525; calls by dose curve; also: nearly all actives have a fitted effect of over 55% in size; also: potency is read from the fitted curve at half-maximal effect)
# Method in brief: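 Intracellular ATP by Cell Titer Glo luminescence (30 min, RT) in the same ME-180 AP-1-bla wells after the 5 h compound exposure at 37 °C. Normalised to tetra n-octyl ammonium bromide and DMSO controls.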
# [14] = qHTS assay to identify small molecule agonists of the AP-1 signaling pathway (AID 1159526; calls by dose curve)
# [15] = target: Retinoic acid receptor RXR-alpha (Homo sapiens) (UniProt P19793); experiment: qHTS assay to identify small molecule agonists of the RXR signaling pathway (AID 1159527; calls by dose curve; also: nearly all actives have a fitted effect of over 35% in size)
# Method in brief: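 Read-out: beta-lactamase FRET ratio (405 nm excitation, 460 and 530 nm emission) after 2 hr substrate loading at room temperature. Cells were RXR-alpha-UAS-bla HEK 293T treated with compounds for 16 hr in 2% charcoal-stripped FBS medium.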
# [16] = qHTS assay to identify small molecule agonists of the peroxisome proliferator-activated receptor delta (PPARd) signaling pathway - cell viability counter screen (AID 743211); also: nearly all actives have a fitted effect of over 55% in size
# Method in brief: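 HEK293H PPARd-bla, 3000 cells/well; 5 h preincubation 37C/5% CO2; cpd in DMSO, 17 h 37C; B/G FRET substrate 2 h RT; CellTiter-Glo 30 min RT, luminescence.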
# [17] = target: Bile acid receptor (Homo sapiens) (UniProt Q96RI1); experiment: qHTS assay to identify small molecule antagonists of the farnesoid-X-receptor (FXR) signaling pathway (AID 743217; active = well fitted inhibition curve with a large enough effect in the signal ratio in the repeat runs, not every such curve was filed as active; the % refers to the signal ratio)
# Method in brief: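 Test compounds are pin-transferred onto FXR-bla HEK 293T cells, then chenodeoxycholic acid is added at 50 uM final. After 16 h at 37 °C, LiveBLAzer B/G substrate is applied for 2 h at room temperature and fluorescence read.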
# [18] = target: Bile acid receptor (Homo sapiens) (UniProt Q96RI1); experiment: qHTS assay to identify small molecule agonists of the farnesoid-X-receptor (FXR) signaling pathway (AID 743220; active = well fitted activation curve with a large enough effect in the signal ratio in the repeat runs, not every such curve was filed as active; the % refers to the signal ratio; also: potency is read from the fitted curve at half-maximal effect)
# Method in brief: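 FXR-UAS-bla HEK 293T cells carrying a UAS-driven beta-lactamase reporter were plated for 5 h at 37C/5% CO2, then exposed to DMSO-dissolved Tox21 10K compounds for 16 h at 37C. A LiveBLAzer B/G FRET substrate was loaded for 2 h at room temperature before fluorescence reading.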
# [19] = target: Peroxisome proliferator-activated receptor delta (Homo sapiens) (UniProt Q03181); experiment: qHTS assay to identify small molecule agonists of the peroxisome proliferator-activated receptor delta (PPARd) signaling pathway (AID 743212; calls by dose curve;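 also: HEK293H cells with PPARd UAS beta-lactamase reporter GeneBLAzer system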)
# Method in brief: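 Beta-lactamase reporter readout: a ratiometric FRET signal from the LiveBLAzer substrate after 2 h at room temperature. Compound exposure at 37 °C in PPARδ-bla HEK293H cells driven by an upstream activator sequence.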
# [20] = qHTS assay to identify small molecule antagonists of the peroxisome proliferator-activated receptor delta (PPARd) signaling pathway - cell viability counter screen (AID 743213); also: nearly all actives have a fitted effect of over 50% in size; also: potency is read from the fitted curve at half-maximal effect
# Method in brief: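 Viability counter-screen, qHTS format: PPARd-bla HEK293H, L165041 300 nM final, 17 h compound exposure at 37 C, CellTiter-Glo luminescence after 30 min RT.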
# Sequence of Bile acid receptor (Homo sapiens) (Q96RI1 whole entry, looked up): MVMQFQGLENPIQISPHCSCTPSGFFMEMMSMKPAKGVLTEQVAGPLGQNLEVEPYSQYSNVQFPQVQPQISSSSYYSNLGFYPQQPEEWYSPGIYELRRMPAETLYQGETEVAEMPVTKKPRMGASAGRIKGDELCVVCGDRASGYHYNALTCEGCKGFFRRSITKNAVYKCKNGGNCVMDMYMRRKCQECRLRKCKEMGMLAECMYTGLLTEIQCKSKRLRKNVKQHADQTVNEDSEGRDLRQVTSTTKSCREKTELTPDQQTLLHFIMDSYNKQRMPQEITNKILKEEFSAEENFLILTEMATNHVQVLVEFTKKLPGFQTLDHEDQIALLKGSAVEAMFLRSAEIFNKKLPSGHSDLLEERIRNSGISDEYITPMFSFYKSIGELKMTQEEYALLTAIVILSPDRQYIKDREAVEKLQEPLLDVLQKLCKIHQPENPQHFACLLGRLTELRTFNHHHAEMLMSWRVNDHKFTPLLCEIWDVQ
# Sequence of Vitamin D3 receptor (Homo sapiens) (P11473 whole entry, looked up): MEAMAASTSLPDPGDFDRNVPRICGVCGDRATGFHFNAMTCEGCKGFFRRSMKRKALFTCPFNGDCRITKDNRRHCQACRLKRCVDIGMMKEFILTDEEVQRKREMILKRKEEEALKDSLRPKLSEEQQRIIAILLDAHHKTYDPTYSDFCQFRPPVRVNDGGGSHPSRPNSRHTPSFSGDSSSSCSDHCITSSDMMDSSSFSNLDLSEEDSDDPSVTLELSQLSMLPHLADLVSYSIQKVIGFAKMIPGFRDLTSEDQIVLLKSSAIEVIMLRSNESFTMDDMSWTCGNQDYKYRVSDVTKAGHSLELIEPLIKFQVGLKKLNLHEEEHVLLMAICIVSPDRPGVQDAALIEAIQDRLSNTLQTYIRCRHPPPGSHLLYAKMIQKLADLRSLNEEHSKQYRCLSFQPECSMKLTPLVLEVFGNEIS
# Sequence of Retinoic acid receptor RXR-alpha (Homo sapiens) (P19793 whole entry, looked up): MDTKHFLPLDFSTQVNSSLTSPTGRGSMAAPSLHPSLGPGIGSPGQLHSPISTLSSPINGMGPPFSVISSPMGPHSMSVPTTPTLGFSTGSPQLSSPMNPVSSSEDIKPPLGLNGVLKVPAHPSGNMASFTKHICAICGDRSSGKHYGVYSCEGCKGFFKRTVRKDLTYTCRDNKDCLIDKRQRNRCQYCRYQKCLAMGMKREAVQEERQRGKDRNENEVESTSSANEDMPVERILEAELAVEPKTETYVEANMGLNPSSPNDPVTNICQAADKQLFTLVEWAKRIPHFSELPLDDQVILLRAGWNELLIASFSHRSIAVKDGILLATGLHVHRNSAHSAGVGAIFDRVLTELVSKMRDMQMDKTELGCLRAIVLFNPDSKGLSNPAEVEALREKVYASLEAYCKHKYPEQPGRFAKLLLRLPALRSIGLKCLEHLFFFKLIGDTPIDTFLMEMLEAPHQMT
# Sequence of Peroxisome proliferator-activated receptor delta (Homo sapiens) (Q03181 whole entry, looked up): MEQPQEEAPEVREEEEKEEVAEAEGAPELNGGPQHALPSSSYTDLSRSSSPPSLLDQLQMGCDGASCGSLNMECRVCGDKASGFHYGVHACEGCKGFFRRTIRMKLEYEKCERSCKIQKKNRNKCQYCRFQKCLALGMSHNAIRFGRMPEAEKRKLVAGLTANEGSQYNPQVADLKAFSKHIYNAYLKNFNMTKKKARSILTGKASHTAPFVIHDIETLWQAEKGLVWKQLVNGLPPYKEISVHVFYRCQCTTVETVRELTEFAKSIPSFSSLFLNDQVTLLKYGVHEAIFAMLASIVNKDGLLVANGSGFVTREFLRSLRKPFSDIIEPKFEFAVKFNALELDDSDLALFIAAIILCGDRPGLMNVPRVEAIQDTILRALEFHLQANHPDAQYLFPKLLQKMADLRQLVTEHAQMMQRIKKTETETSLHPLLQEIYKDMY
Compound,Potency [1],Potency [2],Potency [3],Potency [4],Potency [5],Potency [6],Potency [7],Potency [8],outcome [9],Potency [10],Potency [11],Potency [12],Potency [13],Potency [14],Potency [15],Potency [16],Potency [17],Potency [18],Potency [19],Potency [20]
COC(=O)/C=C/c1ccccc1,inactive,inactive,inactive,inactive,inactive,inactive,inactive,inactive,inactive,inactive,inactive,inactive,inactive,inactive,inactive,,,,,
Nc1ccc(O)cc1,,25.5 µM (active) and inactive,inactive,,inactive,inactive,inactive,inactive,inactive,inactive,63.5 µM (active) and inactive,31.8 µM (active) and inactive,32.1 µM (active) and inactive,inactive,inactive,inactive,inactive,20.3 µM (active) and inactive,,
Cc1ccc(-c2cc(C(F)(F)F)nn2-c2ccc(S(N)(=O)=O)cc2)cc1,,inactive,inactive,,,inactive,48.8 µM (active),inactive,inactive,inactive,60.9 µM (active) and 54.5 µM (active),,48.8 µM (active) and 54.9 µM (active),,,,,,inactive,
CCCN[C@H]1CCc2nc(N)sc2C1,,inactive,inactive,inactive,inactive,inactive,inactive,inactive,inactive,inactive,inactive,inactive,inactive,inactive,inactive,,,,,inactive
CCCCC(CC)COC(=O)CC(C(=O)OCC(CC)CCCC)S(=O)(=O)O (configuration not stated),inactive,52.9 µM (active) and 43.6 µM (active),43.6 µM (active),inactive,inactive,42 µM (active) and 43.6 µM (active),21.1 µM (active) and 15.5 µM (active),47.1 µM (active) and 49 µM (active),,,inactive,inactive,42 µM (active) and 49 µM (active),,,,,,,15.5 µM (active)
Oc1c(Cl)cc(Cl)cc1Sc1cc(Cl)cc(Cl)c1O,21.9 µM (active) and 17.4 µM (active) and inactive,15.5 µM (active),27.6 µM (active),inactive,,21.9 µM (active) and 44.4 µM (active) and inactive,24.6 µM (active) and 55.9 µM (active) and 43.6 µM (active),55.1 µM (active) and inactive,,55.1 µM (active) and 55.9 µM (active) and 49 µM (active),15.4 µM (active) and 21.7 µM (active),,49.1 µM (active) and 49 µM (active) and inactive,,,,,inactive,inactive,49.1 µM (active) and 19.5 µM (active)
O=C1OC2(c3ccc(O)cc3Oc3cc(O)ccc32)c2ccccc21,,inactive,inactive,,,inactive,inactive,inactive,,inactive,inactive,inactive,inactive,,,,,,,inactive
O=C(O[C@@H]1Cc2c(O)cc(O)cc2O[C@@H]1c1cc(O)c(O)c(O)c1)c1cc(O)c(O)c(O)c1,,inactive,inactive,inactive,inactive,inactive,inactive,inactive,,inactive,inactive,,inactive,,inactive,inactive,,,,
COc1ccc(CCN(C)CCCC(C#N)(c2ccc(OC)c(OC)c2)C(C)C)cc1OC (configuration not stated),,inactive,inactive,,,,,inactive,,inactive,inactive,inactive,inactive,,,inactive,,,,
Nc1nc(=S)c2[nH]cnc2[nH]1,,inactive,inactive,,,1.74 µM (active) and 3.35 µM (active),,inactive,,inactive,,26.6 µM (active) and inactive,inactive,inactive,,inactive,,,,
Nc1cc(Cl)c(-c2cc(Cl)c(N)cc2Cl)cc1Cl,,43.6 µM (active) and 12.3 µM (active),38.9 µM (active),,54.9 µM (active),49 µM (active),21.9 µM (active),48.9 µM (active) and 54.9 µM (active),,54.9 µM (active),61.1 µM (active),7.69 µM (active) and 7.7 µM (active),38.9 µM (active) and 54.9 µM (active),,,,,,inactive,24.5 µM (active)
"Cc1c2oc3c(C)ccc(C(=O)N[C@@H]4C(=O)N[C@H](C(C)C)C(=O)N5CCC[C@H]5C(=O)N(C)CC(=O)N(C)[C@@H](C(C)C)C(=O)O[C@@H]4C)c3nc-2c(C(=O)N[C@@H]2C(=O)N[C@H](C(C)C)C(=O)N3CCC[C@H]3C(=O)N(C)CC(=O)N(C)[C@@H](C(C)C)C(=O)O[C@@H]2C)c(N)c1=O (I: T[dV]P[Sar][NMeV] / II: T[dV]P[Sar][NMeV]; ester I:1-I:C, II:1-II:C; linker I:N-II:N via Actinocin(9to1))",1.7 nM (active) and 11.9 nM (active),,inactive,inactive,,26.8 µM (active) and inactive,inactive,inactive,,26.8 nM (active) and 107 nM (active),,29.8 nM (active) and 188 nM (active),inactive,,,,,,inactive,
CCN(CC)c1ccc2c(C)cc(=O)oc2c1,,inactive,inactive,,,inactive,inactive,inactive,,inactive,inactive,inactive,inactive,,,,,,,inactive
